Screening data: PubChem, National Center for Advancing Translational Sciences (NCATS)
A selection: hits, their analogues and other compounds. The true share with any hit is near 3.6%.
TDP-43 yeast inh: TDP-43 toxicity inhibition in yeast; TDP-43 expressing yeast growth rescue, BacTiter-Glo, 24 h; actives 1.8% (n = 410,000); Potency, µM (doses to about 46.1 µM), for inactives: at the highest dose growth rescue (activation), actives largely listed as activators; note: % of control where 0% means no effect; nearly all actives have a fitted effect of over 50% in size
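Luminescence from BacTiter-Glo reports growth of TDP-43-expressing yeast after 24 hr at 30 deg C with compound. Cells were raffinose-pregrown to mid-log, then seeded in galactose medium at OD600=0.02.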
Abeta rescue: compounds reversing amyloid beta toxicity in yeast; Potency, µM (series often up to 46.1 µM), hits mostly activators; actives 0.063% (n = 410,000); yeast expressing A-beta42, growth rescue, OD600, 48 h; response scale: 0% DMSO, 100% iron-clioquinol control; note: nearly all actives have a fitted effect of over 55% in size
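Yeast A-beta toxicity model in growth medium with pinned compounds, 48 h at 30 C; growth read as absorbance at 600 nm. Normalized to FeCl3/clioquinol equimolar mix (positive) and DMSO (negative).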
aSyn yeast inh: inhibitors of alpha-synuclein toxicity in yeast; Yeast expressing alpha-synuclein, growth rescue, BacTiter-Glo, 24 h; Potency, µM (top dose mostly 46.1 µM), for the others: top-dose growth rescue (activation), usual class: activators; actives 0.14% (n = 370,000); AID 652106; note: % of control where 0% means no effect; nearly all actives have a fitted effect of over 65% in size
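Readout is rescue of growth in alpha-synuclein-expressing yeast, so inhibitors of toxicity appear as activators. Growth after 24 hr at 30 deg C in galactose medium is quantified by luminescence.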
Mm-Cpn inhibitor: blocks the Methanococcus maripaludis chaperonin Mm-Cpn | purified Mm-Cpn ATPase, ADP Transcreener TR-FRET | Potency, µM (series often up to 76.9 µM), for the others: top-dose activity, negative = inhibition, hits mostly inhibitors | actives 0.031% (n = 330,000) | AID 504842; note: % is set by controls: 0 for no effect and ±100 for the full control effect; nearly all actives have a fitted effect of over 80% in size
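Measured: ADP formation by purified Mm-CPN. Conditions: 25 nM protein, 10 uM ATP, Tris pH 7.4 with Mg2+, K+ and DTT, 37°C for 30 min. Detection: Transcreener HTRF after 30 min at room temperature.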
ClpP mod: qHTS Assay for Activators of ClpP; ATP-dependent Clp protease proteolytic subunit (Bacillus subtilis (strain 168)), P80244; purified B. subtilis ClpP, FRET peptide cleavage, 20 min; Potency, µM (series often up to 57.5 µM), for the others: at the highest dose activity change, negative = active; actives 1.9% (n = 340,000); AID 651965, 2013; active = well fitted falling curve with a large enough effect; inconclusive = small, poorly fitted or top-dose-only effect; inactive = no such curve, though single readings can be large or run the other way; note: the source files actives as falling curves though it sought activators and does not explain the sign; nearly all actives have a fitted effect of over 65% in size
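FRET quenching reversal measured ClpP activation: 10 microg/mL B. subtilis ClpP at pH 8 with the FRET-FV decapeptide, read at 430 nm after 320 nm excitation. The 20-min minus 0-min signal was scaled between DMSO/no-enzyme wells and ADEP (5.8 microM final).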
FUS suppressor: FUS proteinopathy suppression in yeast. S. cerevisiae FUS-expressing, growth rescue, OD600, 24 h. actives 0.24% (n = 390,000). AID 1347120. Potency, µM (doses to about 76.6 µM), actives largely listed as activators;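 note: plate controls were DMSO vehicle for no effect and reference control for full effect; nearly all actives have a fitted effect of over 55% in size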
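Steps: raffinose overnight preculture; dilution to OD 0.005 in 2% galactose minimal medium; compound addition (concentration series); 24hr at 30C, 99% humidity; absorbance read at 600 nm.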
Numbers without * were called inactive; i = inactive; ? = inconclusive; · = not tested or not shown; ! = a repeat was not active; [ ] = dose if it differs, or a comment. Unless noted, calls come from the whole dose curve; as a rule, active = well fitted curve in the direction sought with a large enough effect; inconclusive = small, poorly fitted or top-dose-only effect, or another doubt; inactive = no such curve, though single readings can be large; an effect the other way counts as inactive or inconclusive. Potency is the fitted concentration of half-maximal effect.

SMILES	TDP-43 yeast inh	Abeta rescue	aSyn yeast inh	Mm-Cpn inhibitor	ClpP mod	FUS suppressor
CC(C)CC(NC(=O)C1CCCCC1)C(=O)N1CCN(c2ccccn2)CC1 (stereo not drawn)	-13%	i	-1%	0%	28µM*	i
COc1cc2ccccc2cc1C(=O)Nc1cc(C)ccn1	0%	i	-7%	1%	3%	i
CCN(C(=S)Nc1ccc(C(C)=O)cc1)C1CCCCC1	22µM*	i	14%	-1%	·	i
CC(C)Nc1ccc(-c2nc(-c3ccco3)no2)cc1[N+](=O)[O-]	2%	i	·	·	0%	i
O=C(c1cc2c(=O)n3ccccc3nc2s1)N1CCN(c2cccc(Cl)c2)CC1	?	i	11%	3%	·	?
CN(C)S(=O)(=O)Oc1ccsc1C(=O)Nc1ccc(C(F)(F)F)cc1	2%	?	-15%	2%	·	i
COc1ccccc1N1CCN(C(=O)COc2ccccc2C#N)CC1	?	i	·	·	-4%	i
Cc1onc(-c2ccccc2)c1-c1ccnn1C(=O)NC(C)C	11µM*	i	-12%	5%	1%	i
COC(=O)Cn1c(=NC(=O)c2cccc(OC)c2)sc2cc(OC)ccc21	3%	i	-1%	-3%	25µM*	i
CN1CCN(c2ccc3c(c2)Oc2ccccc2CN(Cc2cn(Cc4ccc(F)cc4)nn2)S3(=O)=O)CC1	·	·	·	·	·	i
CC1=C(c2ccc(C)c(C)c2)S(=O)(=O)N(Cc2ccc(C(=O)NCc3ccc(C)cc3)cc2)C1=O	0%	i	·	·	11µM*	i
O=C(c1ccc(-c2cccc(C(F)(F)F)c2)o1)N1CCCC(C(F)(F)F)C1 (stereo not drawn)	-4%	i	8%	-2%	·	i
CC(C)NC(=O)COC(=O)c1ccccc1OCC(=O)Nc1ccc(Br)cc1	·	·	1%	·	1%	·
Cc1ccc2c(c1)N(C(=O)Nc1cccc3c1CCCC3)CCO2	?	i	·	·	0%	i
CCCCn1nc(NC(=O)CC(C)C)c2cc3cc(OC)ccc3nc21	-16%	i	-10%	0%	-8%	i
Cc1ccc(-c2ccc(=O)n(CC(=O)Nc3cccc(C#N)c3)n2)cc1	2%	i	·	·	-24%	i
Cc1ccc(CNC(=O)CCCc2cn(C)c3ccccc23)cc1	9%	i	1%	1%	28µM*	i
O=C(NCCc1ccccc1)C1C(=O)Nc2ccccc2C(=O)N1C1CCCCC1 (stereo not drawn)	?	i	13µM*	·	-2%	i
CC1(C)Cc2c(c(N3CCOCC3)nc3snc(Br)c23)CO1	16µM*	i	4%	1%	-3%	i
C=CCNC(=S)N/N=C/c1ccc(N(CC)Cc2ccccc2)cc1	30%	?	-8%	1%	8.9µM*	·
COC(=O)c1ccccc1NC1OC(=O)c2ccccc21 (stereo not drawn)	8%	i	-1%	0%	32µM*	i
CCn1cc(C(=O)OCC(=O)Nc2cccc(C(C)=O)c2)c(=O)c2ccc(C)nc21	1%	i	·	·	-3%	?
COc1ccc(NC(=O)Cn2c(=O)n(CCCC(=O)NCc3ccccc3Cl)c(=O)c3ccccc32)c(OC)c1	0%	i	·	·	-4%	i
CCCNC(=O)C1CCN(c2nc(C)cc(C)n2)CC1	-1%	i	-3%	-2%	16µM*	i
CCOC(=O)N1CCN(C(=O)Nc2ccc3nc(C)c(C)nc3c2)CC1	3%	i	0%	-2%	28µM*	i
SMILES	TDP-43 yeast inh	Abeta rescue	aSyn yeast inh	Mm-Cpn inhibitor	ClpP mod	FUS suppressor
Cc1coc2c1c(C)cc1oc(=O)c(CC(=O)NCc3ccc(Cl)cc3)c(C)c12	10%	i	·	·	4%	i
Cc1ccc(CNC(=O)c2nn(-c3ccc(Cl)cc3)nc2CO)cc1	14%	i	·	·	25µM*	i
CC(C)(C)C(c1nc2ccccc2[nH]1)n1c(-c2cc(Cl)cc(Cl)c2)nc2ccccc21 (stereo not drawn)	35µM*	?	-8%	·	?	i
CCCCN(C)CCNC(=O)c1ccc2c(c1)NC(=O)CN2	18%	i	·	·	3%	i
COc1ccc(CCNC(=O)Cn2c(=O)cc(C(F)(F)F)c3c(C)nn(C)c32)cc1OC	22%	i	·	·	-10%	i
Cc1cc(C)cc(Cn2c3ccc(NC(=S)NC4CCCCC4)cc3c(=O)n2C)c1	17%	i	-9%	·	4%	28µM*
CCCC[C@H]1C2CC(OC(=O)Nc3cccc(Br)c3)C(C2)[C@H]2CCCCN21 (stereo partly drawn)	·	·	·	·	·	i
COc1ccc(CCNC(=O)c2ccc3c(c2)c(C)c(C)n3Cc2ccccc2)c(OC)c1OC	-1%	i	·	·	?	?
CCC(C(=O)OCc1cc(=O)n2nc(CCOC)sc2n1)c1ccccc1 (stereo not drawn)	-2%	i	·	·	-3%	i
O=C(c1cccc(S(=O)(=O)N2CCCCC2)c1)N1CCc2ccccc21	-7%	i	4%	3%	0%	2.8µM*
COc1ccccc1C(=O)Nc1nnc2n1CCS2	21%	i	-4%	·	2%	i
O=S1(=O)c2ccc(Br)cc2OC[C@@H](c2ccccc2)N1Cc1cn(CCC2OCCO2)nn1	·	·	·	·	·	i
C#CCOCCOCCOCCNc1nc(N2CCN(C(=O)CCCCCCCCCCNC(=O)[C@H]([C@@H](C)CC)n3cc(CCCCCN)nn3)CC2)nc(N2CCN(C(=O)CCCCCCCCCCNC(=O)[C@H](CO)n3cc(CCCCCN)nn3)CC2)n1	8%	i	-41%	3%	2%	14µM*
O=S(=O)(c1ccccc1)N1CCN(c2nc(-c3ccc(F)cc3)nc3cc(Cl)ccc23)CC1	·	·	-1%	·	·	·
Cc1cc(SCC(=O)NC(=O)NCc2ccco2)nc2ccccc12	?	i	-1%	-12%	-1%	?
COc1ccc2[nH]c(=O)c(CN(C(C)=O)C3CCCCC3)cc2c1	-15%	i	-5%	-5%	32µM*	i
OCCCN=c1cc(-c2ccccc2)oc2ccc(Cl)cc12	-1%	i	4%	-1%	32µM*	i
O=C1CCC[C@@H]2CC(N(Cc3cc4ccccc4s3)c3ccccc3)C[C@@H]3CCN1[C@H]23 (stereo partly drawn)	·	·	·	·	0%	·
Cc1ccsc1C1NC(=O)c2ccccc2N1 (stereo not drawn)	16%	i	5%	-4%	16µM*	i
CCc1ccc(CN(C)C(=O)c2cc(COc3cc(C)c(Cl)c(C)c3)on2)nc1	20µM*	i	?	-3%	2%	?
COC(=O)c1ccc(NCc2c(O)ccc(O)c2Br)cc1Cl	20µM*	i	-21%	·	1%	·
CC(C)OCCCn1c(SCc2cccc(Br)c2)nc2c(sc3ccccc32)c1=O	6%	i	·	·	-7%	i
O=C(Nc1cccnc1)c1cc2c(ccc3ccccc32)o1	?	i	6%	·	25µM*	i
